TSHR antag – antagonists of human thyroid stimulating hormone receptor; P16473; TSHR-expressing cells, TSH-stimulated cAMP HTRF, 2 h; active compounds read low; activity change, negative = inhibition, % at 11.5 µM; hit rate 0.2% among 330,000;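 active means activity change below a set negative limit, meaning inhibition stronger than a set level, cut at about -70% in these data; inconclusive means activity change between two set negative limits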
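TSHR-expressing cells, 200/well, pre-treated with compound, then stimulated with EC80 TSH (4nM final) for 2 hours at 37 deg C. cAMP measured by competitive HTRF: anti-cAMP cryptate antibody in lysis buffer plus cAMP-d2, read after 30 minutes at room temperature.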
FBPA coupling cs – inhibits coupling enzyme system, counter-screen for aldolase hits; hit rate 0.67% among 290,000; activity change, negative = inhibition, % at 58.2 µM, hits read low; coupling enzyme system counterscreen, AmpLite Red fluorescence; AID 2472; in the data active means activity change below about -30%
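Coupling enzymes only (glyceraldehyde-3-phosphate) + compound, at 57.5 uM final, 10 min RT; add substrate/coupling/AmpLite Red mix, 20 min RT; fluorescence ex 525/em 598 nm. Actives flag coupling-system interference.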
ELG1 DNA repair – blocks ELG1-dependent DNA repair in HEK293T cells; HEK293T ELG1-luciferase reporter, luminescence, 16 h; DNA damage induced by 5-fluorouridine; hit rate 2.3% among 330,000; AID 504467; Potency, µM (titrated, usually from 46.1 µM), without a hit: at the highest dose activity change, negative = inhibition, usual class: inhibitors; further: potency means the concentration at half of the fitted maximal effect; nearly all actives have a fitted effect of over 55% in size
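In this reporter screen, reduction of luminescence relative to DMSO vehicle indicated activity. Compounds and 5-fluorouridine were added together to 2,000 cells per well, incubated for 16 hr at 37 °C, then developed with ONE-Glo.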
Gal4-VP16 FLuc – Gal4-VP16 reporter inhibition counter-screen; Drosophila S2 Gal4-VP16 UAS-luciferase, luminescence, 20 h; Potency, µM (series often up to 53.6 µM), inactives show at the top dose activity, negative = inhibition, actives largely listed as inhibitors; hit rate 3.5% among 310,000;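 further: Gal4-VP16 expression switched on by copper sulfate through the metallothionein promoter; potency means the concentration at half of the fitted maximal effect; nearly all actives have a fitted effect of over 50% in size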
RORgamma inh – ROR gamma (mouse) transcription inhibition. P51450. Drosophila S2 Gal4-RORgamma UAS-luciferase reporter, 20 h. Potency, µM (top dose mostly 53.6 µM), for inactives: top-dose activity change, negative = inhibition, most hits filed as inhibitors. hit rate 5.4% among 310,000. AID 2551; further: potency means the concentration at half of the fitted maximal effect; nearly all actives have a fitted effect of over 60% in size
Target sequence (P51450 whole entry, looked up, the tested form may be a part): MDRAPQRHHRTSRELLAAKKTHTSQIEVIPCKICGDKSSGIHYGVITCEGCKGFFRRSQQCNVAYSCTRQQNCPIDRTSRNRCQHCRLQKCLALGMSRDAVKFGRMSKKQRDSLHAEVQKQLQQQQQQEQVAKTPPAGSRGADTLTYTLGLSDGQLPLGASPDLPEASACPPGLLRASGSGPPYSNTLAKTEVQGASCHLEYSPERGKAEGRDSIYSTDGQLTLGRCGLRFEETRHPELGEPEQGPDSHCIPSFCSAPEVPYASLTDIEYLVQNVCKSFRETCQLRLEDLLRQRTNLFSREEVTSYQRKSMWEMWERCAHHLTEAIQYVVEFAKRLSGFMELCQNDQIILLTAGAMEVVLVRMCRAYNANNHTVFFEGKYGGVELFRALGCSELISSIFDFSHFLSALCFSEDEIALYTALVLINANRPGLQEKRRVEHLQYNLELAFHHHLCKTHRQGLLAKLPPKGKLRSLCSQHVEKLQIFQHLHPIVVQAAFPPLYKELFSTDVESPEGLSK
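Read-out: Photinus luciferase luminescence; inhibitors lower reporter signal. Insect Schneider cells with Gal4-ROR gamma fusion under metallothionein promoter, UAS reporter; 700 uM final copper sulfate induction, 20 hr, ambient temperature.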
An asterisk follows results filed as active; ? = inconclusive; nt = no result given; [ ] = dose if it differs, or a comment. Shown are actives, neighbours in structure and some others; about 8% of the full set was active somewhere. Unless noted, the call rests on the fitted dose curve; in most records, active means well fitted curve in the direction sought with a large enough effect; inconclusive means small, poorly fitted or top-dose-only effect, or another doubt; inactive means no such curve, though single readings can be large; an effect the other way counts as inactive or inconclusive. On the % scale 0 is the no-effect control and ±100 the full control effect.

SMILES	TSHR antag	FBPA coupling cs	ELG1 DNA repair	Gal4-VP16 FLuc	RORgamma inh
CCCNC(=O)c1c(N)n(-c2cc(OC)cc(OC)c2)c2nc3ccccc3nc12	-10	-10	18µM*	-15%	-3%
O=C(Oc1ccc(Br)cc1C(=S)N1CCCCC1)c1cc([N+](=O)[O-])cc([N+](=O)[O-])c1	7	-11	-7%	-1%	18µM*
CC1CCCCN1S(=O)(=O)c1ccc(C(=O)Nc2nnc(-c3ccccc3Cl)o2)cc1 (stereo unspecified)	-11	12	?	0.5µM*	0.71µM*
Clc1ccccc1-c1nc(NC2CCNCC2)c2ccccc2n1	nt	-1	nt	-4%	18%
O=C(Cc1ccccc1[N+](=O)[O-])NCCCc1ccccc1	-10	-2	4%	-3%	0.22µM*
CCOC(=O)c1ccc2c(c1)nc(SC/C(O)=C(\C#N)c1nc3ccccc3[nH]1)n2CC	-15	-1	?	-2%	5µM*
O=[N+]([O-])c1ccc(Oc2cccc3cccnc23)c([N+](=O)[O-])c1	16	-42*	-1%	?	8.9µM*
O=C(NC(=S)N1CCCc2ccccc21)c1ccco1	3	0	?	?	?
S=c1[nH]cc(-c2ccccc2)n1-c1ccccc1	-17	-1	1%	4µM*	3.5µM*
Cc1ccc(CNC(=O)CNC(=O)[C@@H]2Cc3ccccc3CN2)cc1	12	0	?	-4%	11%
Cc1ccc(NC(=O)OCc2cccs2)cc1	0	-1	?	27%	23%
Cc1cccc(C(=O)Nc2ccc(C(=O)/C=C/c3cccnc3)cc2)c1	-14	-2	?	?	28%[10 µM]
Cc1cncc(C(=O)O)[n+]1[O-]	nt	nt	nt	-5%	-3%
O=C(N/N=C/c1cc([N+](=O)[O-])ccc1O)c1cccc2ccccc12	-15	1	?	2.2µM*	2.8µM*
S=C1Nc2ccccc2Sc2ccc(Cl)cc21	-4	2	5%	2.8µM*	1.8µM*
O=C(Nc1ccc(F)c(F)c1)c1ccc(F)c(S(=O)(=O)N2CCOCC2)c1	-9	0	?	?	39%
C=CCn1c(-c2cccc(OC)c2)n[nH]c1=S	4	1	3%	?	7.1µM*
Cc1nn(CCC#N)c2nc(-c3ccccc3)cc(C(F)(F)F)c12	13	1	5%	-5%	3%
Cc1ccc(/C=C2/C(=N)N3N=C(CC(=O)N4CCCC4)SC3=NC2=O)o1	-10	nt	20%	-16%	?
Cn1c(-c2sccc2OCc2ccc(Cl)cc2Cl)n[nH]c1=S	-19	-1	-22%	7.1µM*	2.8µM*
CCc1ccc(NC(=O)C2CCN(S(=O)(=O)c3ccc4c(c3)CC(C)N4C(C)=O)CC2)cc1 (stereo unspecified)	?	-3	7.3µM*	?	-30%
CCOc1cc(/C=N/Nc2ncnc(Cl)c2N)ccc1O	1	0	?	?	20µM*
CC(C)(C)C(=O)NC(=S)NNC(=O)C(c1ccccc1)c1ccccc1	-10	3	-11%	11µM*	2.8µM*
O=C(NC(=S)Nc1c(F)cc(F)cc1Br)c1ccc2c(c1)OCCO2	-15	0	?	?	7.9µM*
COc1cccc2c1OC[C@@H](CO)[C@H]2N(C)C(=O)Nc1ccccc1	-8	-2	-2%	-4%	2%
SMILES	TSHR antag	FBPA coupling cs	ELG1 DNA repair	Gal4-VP16 FLuc	RORgamma inh
CCCCc1nc2c(c3c1C[C@H](C)OC3)CN(C(=O)NCCc1c[nH]c3ccccc13)CC2	nt	4	nt	nt	nt
O=C(Cc1ccccc1F)Nc1nc2ccccc2[nH]1	0	-1	?	?	10µM*
CC1(C)CC(=O)C2=C(C1)N(Cc1ccccc1)C(=O)C2(NC(=O)C(C)(C)C)C(F)(F)F (stereo unspecified)	-22	-1	7%	2%	11µM*
O=C(Nc1ccon1)c1ccc2c(c1)OCO2	0	6	?	7%[0.365 µM]	19%
CCc1ccc(OCc2n[nH]c(=S)n2Cc2ccccc2)cc1	-7	4	3%	-2%	-2%
S=C(NC1CCCC1)N1CCOCC1	-8	-1	6%	9%	-16%
CCOc1ccccc1N1CCN(C(=O)C2CSC3(C)CCC(=O)N23)CC1 (stereo unspecified)	3	nt	7%	nt	nt
O=C(NCCC(=O)N(CCc1ccccc1)Cc1ccccc1)c1ccc(Br)cc1	-4	nt	-19%	nt	nt
C=CCn1c(SCC(=O)O)nc2sc(CC)cc2c1=O	-13	20	8%	-2%	0%
CCn1c(SCC(=O)Nc2ncc(C(F)(F)F)cc2Cl)nnc1-c1cccc(C)c1	-11	5	0%	?	10µM*
O=C1OC(=O)c2c(Cl)c(Cl)c(Cl)c(Cl)c21	nt	nt	nt	-2%	-9%
CCOc1ccc(NC(=O)COC(=O)Cc2ccsc2)cc1	-5	nt	1%	nt	nt
Cc1cccc(Nc2ncccc2C(=O)NCc2cccs2)c1C	-20	-5	?	11%	-8%
CC1(C)Oc2ccc3ccc(=O)oc3c2CC1=O	nt	2	nt	1%	-4%
COc1ccc(/C=N/NC(=O)c2cccnc2)cc1COc1ccc([N+](=O)[O-])c(C)c1	-8	2	15µM*	1%	-41%
CCN(CC)CCn1c(-c2ccccc2)nc2c(NCCO)nc(C)nc21	nt	3	nt	-5%	-27%
Cc1cc(S(=O)(=O)NCc2ccccc2)ccc1OCC(=O)Nc1cccc([N+](=O)[O-])c1	-15	-14	?	11µM*	34%
CCN1CCN(c2oc(-c3ccccc3C)nc2S(=O)(=O)c2ccccc2)CC1	15	nt	0%	nt	nt
C/C(Cn1cnc([N+](=O)[O-])n1)=N\NC(=O)c1ccc(O)cc1O	8	-5	14%	?	0.2µM*
S=C(Nc1cccc(Cl)c1Cl)N1CCCC1	8	nt	11%	-2%	-36%
COc1cccc(-c2cc(C(=O)Nc3cccc(O)c3)no2)c1	-8	-4	?	2.5µM*	0.89µM*
COc1ccc(CC(=O)N(C)Cc2cccc(OC)c2OC)cc1S(=O)(=O)N1CCOCC1	7	nt	5%	nt	nt
CCCCNC(=S)NCc1ccc2[nH]c(C)cc2c1	-1	-5	1%	?	10µM*
COc1ccc(OC)c(-c2nc3c(C)n[nH]c(=O)c3[nH]2)c1	-9	0	6.5µM*	-14%	-11%
